Test [1] can be described thus: antimalarial activity against Dd2 strain (AID 2302;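 active = growth inhibition above 50% at the single 2 µM test dose, taken to imply half-maximal potency below 2 µM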;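 also: 0% = DMSO untreated growth and 100% = chloroquine plus artemisinin killed control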). The conditions noted are these: P. falciparum Dd2 in RBCs, LDH growth readout, 72 h; at 2 µM; active compounds read high.
A short description of test [2]: HepG2 cytotoxicity, primary screen, cytotoxicity control for P. falciparum antimalarial project, cell-based, ATP luminescence (AID 2303;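 active = inhibition above 50%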;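 also: 0% = DMSO wells and 100% = digitonin-killed cells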). Particulars: HepG2 viability, 24-48 h, at 10 µM, active compounds read high.
In test [3] the target is L-lactate dehydrogenase (Plasmodium falciparum (isolate CDC / Honduras)) (UniProt Q27743). Briefly: PfLDH activity inhibition – cell lysate, 3D7 strain, counter-screen for P. falciparum growth inhibition project (AID 2304).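 Also: 0% = vehicle and 100% = reference inhibitor.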 The conditions noted are these: P. falciparum 3D7 crude extract, LDH APAD/NBT absorbance; at 2 µM; active compounds read high.
Sequence of L-lactate dehydrogenase (Plasmodium falciparum (isolate CDC / Honduras)) (Q27743 whole entry, looked up): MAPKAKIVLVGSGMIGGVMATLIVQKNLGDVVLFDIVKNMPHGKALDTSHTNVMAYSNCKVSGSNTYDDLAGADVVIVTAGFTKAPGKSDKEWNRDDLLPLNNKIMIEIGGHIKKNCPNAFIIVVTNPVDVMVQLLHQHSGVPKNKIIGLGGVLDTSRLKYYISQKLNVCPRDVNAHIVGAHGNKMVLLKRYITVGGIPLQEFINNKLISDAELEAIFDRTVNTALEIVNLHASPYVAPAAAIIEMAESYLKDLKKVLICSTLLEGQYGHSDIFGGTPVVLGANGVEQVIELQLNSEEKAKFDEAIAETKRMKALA
Test [4] in a line: inhibition of 3D7 malaria parasite growth – strain 3D7 (AID 2306).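 Also: 0% = DMSO wells and 100% = chloroquine plus artemisinin control wells.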 Particulars: P. falciparum 3D7 erythrocytic growth, LDH absorbance, 72 h; at 2 µM; active compounds read high.
In test [5] the target is Calcium-dependent protein kinase 1 (Plasmodium falciparum (isolate 3D7)) (UniProt P62344). Nature of the test: PfCDPK1 kinase inhibitors, biochemical, TCAMS library (AID 1159585; cut-off not given, nearly all actives have IC50 up to about 0.98 µM;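 also: inhibitors leave more ATP so luminescence rises with inhibition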). The conditions noted are these: recombinant PfCDPK1, Kinase-Glo ATP depletion luminescence. Background: In Kinase-Glo more light means more ATP remaining.
Sequence of Calcium-dependent protein kinase 1 (Plasmodium falciparum (isolate 3D7)) (P62344 whole entry, looked up): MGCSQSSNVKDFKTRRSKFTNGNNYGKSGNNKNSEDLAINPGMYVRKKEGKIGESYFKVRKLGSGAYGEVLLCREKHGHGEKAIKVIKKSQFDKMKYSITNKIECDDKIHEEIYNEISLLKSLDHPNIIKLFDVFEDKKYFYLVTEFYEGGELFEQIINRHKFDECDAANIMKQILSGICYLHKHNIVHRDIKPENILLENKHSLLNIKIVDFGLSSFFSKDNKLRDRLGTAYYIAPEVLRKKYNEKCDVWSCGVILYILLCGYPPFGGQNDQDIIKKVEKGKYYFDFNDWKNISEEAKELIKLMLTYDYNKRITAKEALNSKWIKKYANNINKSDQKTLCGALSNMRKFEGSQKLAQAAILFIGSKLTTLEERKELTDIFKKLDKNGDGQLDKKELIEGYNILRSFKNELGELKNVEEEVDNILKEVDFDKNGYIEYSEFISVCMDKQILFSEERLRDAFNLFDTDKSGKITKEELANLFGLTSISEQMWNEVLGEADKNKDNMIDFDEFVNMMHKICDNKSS
Test [6] has as its target Plasmodium falciparum protein kinase 6 (PK6, PF3D7_1337100) (UniProt Q8IDW1). Briefly: PfPK6 kinase inhibitors, biochemical, TCAMS library (AID 1159586). Particulars: recombinant PfPK6, Kinase-Glo ATP depletion luminescence.
The target in test [7] is Protein kinase 7 (PK7), Plasmodium falciparum 3D7 (PF3D7_0213400) (UniProt Q7YTF7). Nature of the test: inhibition of Plasmodium PK7 catalytic activity – biochemical, TCAMS antimalarial set, Kinase-Glo luminescence (AID 1159587). Particulars: recombinant PfPK7, Kinase-Glo ATP depletion luminescence.
Sequence of Protein kinase 7 (PK7), Plasmodium falciparum 3D7 (PF3D7_0213400) (Q7YTF7 1-343): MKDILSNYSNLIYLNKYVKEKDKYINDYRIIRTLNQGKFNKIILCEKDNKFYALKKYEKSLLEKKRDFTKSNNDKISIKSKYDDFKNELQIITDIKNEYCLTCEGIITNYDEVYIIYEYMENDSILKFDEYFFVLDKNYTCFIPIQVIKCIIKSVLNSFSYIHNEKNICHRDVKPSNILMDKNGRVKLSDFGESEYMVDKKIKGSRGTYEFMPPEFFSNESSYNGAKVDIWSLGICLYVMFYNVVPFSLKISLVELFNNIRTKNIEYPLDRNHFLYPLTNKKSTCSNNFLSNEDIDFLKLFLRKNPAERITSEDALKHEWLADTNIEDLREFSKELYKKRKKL
The target of test [8] is Calcium-dependent protein kinase 4 (Plasmodium falciparum (isolate 3D7)) (UniProt Q8IBS5). Nature of the test: PfCDPK4 kinase inhibitors, biochemical, TCAMS library (AID 1159588; cut-off not given, nearly all actives have IC50 up to about 0.91 µM). The conditions noted are these: recombinant PfCDPK4, Kinase-Glo ATP depletion luminescence.
Sequence of Calcium-dependent protein kinase 4 (Plasmodium falciparum (isolate 3D7)) (Q8IBS5 whole entry, looked up): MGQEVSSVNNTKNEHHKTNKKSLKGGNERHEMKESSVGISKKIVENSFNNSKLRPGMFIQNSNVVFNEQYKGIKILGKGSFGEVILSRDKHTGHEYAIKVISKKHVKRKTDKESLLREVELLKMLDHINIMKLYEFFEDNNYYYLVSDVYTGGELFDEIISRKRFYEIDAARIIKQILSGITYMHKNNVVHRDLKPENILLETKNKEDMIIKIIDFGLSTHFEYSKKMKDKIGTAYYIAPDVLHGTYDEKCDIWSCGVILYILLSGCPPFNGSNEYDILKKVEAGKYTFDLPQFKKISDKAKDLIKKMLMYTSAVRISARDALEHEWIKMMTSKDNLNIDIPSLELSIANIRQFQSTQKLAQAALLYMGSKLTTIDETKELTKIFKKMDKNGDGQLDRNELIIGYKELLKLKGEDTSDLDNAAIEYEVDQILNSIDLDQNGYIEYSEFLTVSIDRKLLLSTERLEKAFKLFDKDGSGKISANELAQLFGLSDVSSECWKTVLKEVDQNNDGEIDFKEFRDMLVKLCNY

We go through 20 molecules from PubChem BioAssay.

A number with no mark means an inactive call. For some of these results: Potency and affinity values are given separately. The source made the active and inactive calls. Unless noted, no rule for the calls is given here.

Sequence of Plasmodium falciparum protein kinase 6 (PK6, PF3D7_1337100) (Q8IDW1 1-305): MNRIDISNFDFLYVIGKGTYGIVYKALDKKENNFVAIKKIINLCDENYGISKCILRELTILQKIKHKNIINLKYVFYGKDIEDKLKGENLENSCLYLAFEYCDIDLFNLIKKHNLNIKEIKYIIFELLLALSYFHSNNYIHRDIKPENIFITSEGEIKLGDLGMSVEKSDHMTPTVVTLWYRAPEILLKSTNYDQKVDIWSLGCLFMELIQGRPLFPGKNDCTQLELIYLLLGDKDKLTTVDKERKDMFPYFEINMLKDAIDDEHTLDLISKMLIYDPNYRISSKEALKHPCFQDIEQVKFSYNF

For `Cc1cccc2[nH]c(-c3ccc(-c4cccc(CNCCCN5CCCC5=O)c4)cc3)nc12`, the growth inhibition is 3% in test [1] and 96% (active) in test [4]. Besides, the inhibition (usually the change of the read-out against control, counted positive when it falls) in test [2] was 6%; in test [3] it was -8%. Further, the result in test [5], in test [6], in test [7] and in test [8] was inactive.
For the molecule `CC(C)COc1ccc(Cl)cc1Cc1ccc(-c2nc3ccc(N4CCN(C)CC4)cc3[nH]2)o1`, the results for the growth inhibition in test [1] and in test [4] were 41% and 102% (active), respectively. For the same molecule, the values for the inhibition in test [2] and in test [3] were 6% and 0%, respectively. For the same molecule, the result in test [5], in test [6], in test [7] and in test [8] was inactive.
As to `CCN(CC)CCCC(C)Nc1cc(C=Cc2ccccc2Cl)nc2cc(Cl)ccc12` (stereo not given), the growth inhibition in test [1] is 77% (active); in test [4] it was 99% (active). Also, the inhibition was 0% in test [2] and -2% in test [3]. Also, the result in test [5], in test [6], in test [7] and in test [8] was inactive.
Take `CC=CC(=O)N1CCN(c2nccc(-c3ccc(C(C)(C)C)cc3)n2)CC1`: the results for the growth inhibition in test [1] and in test [4] were 70% (active) and 95% (active), respectively. The inhibition was 20% in test [2] and 0% in test [3]. Besides, the outcome in test [5], in test [6], in test [7] and in test [8] was inactive.
`O=C(Nc1ccc(-c2cccc(-c3nc4ccc(F)cc4[nH]3)c2)cc1)Nc1ccsc1`: the results for the growth inhibition in test [1] and in test [4] were 51% (active) and 101% (active), respectively. The inhibition in test [2] is 34%; in test [3], 5%. In addition, the outcome in test [5], in test [6], in test [7] and in test [8] was inactive.
`Cc1cccc2[nH]c(-c3cccc(-c4cccc(NC(=O)CNC(=O)c5ccc(O)cc5)c4)c3)nc12`: the figures for the growth inhibition in test [1] and in test [4] were 49% and 94% (active), respectively. Further, the inhibition was 9% in test [2] and -1% in test [3]. For the same molecule, the result in test [5], in test [6], in test [7] and in test [8] was inactive.
As for `O=C(CSc1ccccn1)Nc1c(F)cccc1F`, the results for the growth inhibition in test [1] and in test [4] were -5% and 88% (active), respectively. Further, the inhibition in test [2] was -2%; in test [3], 1%. For the same molecule, the result in test [5], in test [6], in test [7] and in test [8] was inactive.
Regarding `Cc1ccc(CN2CCCN(Cc3cccc(NC(=O)c4ccc(Cl)c(Cl)c4)c3)CC2)cc1`, the results for the growth inhibition in test [1] and in test [4] were 18% and 96% (active), respectively. The inhibition is 32% in test [2] and -1% in test [3]. Also, the result in test [5], in test [6], in test [7] and in test [8] was inactive.
As to `COc1ccc(NC(=O)Nc2ccc(-c3ccncc3)c(Cl)c2)cc1N1CCN(C)CC1`, the figures for the growth inhibition in test [1] and in test [4] were 62% (active) and 98% (active), respectively. For the same molecule, the figures for the inhibition in test [2] and in test [3] were 19% and 3%, respectively. The result in test [5], in test [6], in test [7] and in test [8] was inactive.
On to `CNCCNCc1ccc(-c2ccc(-c3nc4ccc(C(F)(F)F)cc4[nH]3)s2)cc1`, for which the growth inhibition in test [1] was 100% (active); in test [4], 99% (active). Further, the inhibition in test [2] is 30%; in test [3], -2%. For the same molecule, the outcome in test [5], in test [6], in test [7] and in test [8] was inactive.
On to `O=[N+]([O-])c1cnc(Nc2ccccc2O)nc1Nc1ccccc1O`, for which the growth inhibition in test [1] was 80% (active); in test [4] it was 98% (active). Moreover, the results for the inhibition in test [2] and in test [3] were 24% and -3%, respectively. Further, the outcome in test [5], in test [6], in test [7] and in test [8] was inactive.
For the molecule `c1cc(CNCCN2CCNCC2)cc(-c2ccc(-c3nc4ccccc4[nH]3)cc2)c1`, the figures for the growth inhibition in test [1] and in test [4] were 11% and 98% (active), respectively. Moreover, the inhibition was 3% in test [2] and -3% in test [3]. Also, the outcome in test [5], in test [6], in test [7] and in test [8] was inactive.
With `CCn1cnc2c(N3CCCC3=O)cc(C(=O)N[C@@H](Cc3ccccc3)[C@H](O)CNC3CCCCC3)cc21`, the growth inhibition in test [1] is 94% (active); in test [4] it was 98% (active). Further, the results for the inhibition in test [2] and in test [3] were -2% and -5%, respectively. The result in test [5], in test [6], in test [7] and in test [8] was inactive.
Consider `Cc1onc(-c2ccc(Cl)cc2)c1-c1ccnn1S(=O)(=O)c1ccc(Cl)cc1`, for which the growth inhibition in test [1] was 99% (active); in test [4], 101% (active). Moreover, the inhibition is -3% in test [2] and 3% in test [3]. Moreover, the outcome in test [5], in test [6], in test [7] and in test [8] was inactive.
For the molecule `COc1cc2nc(N3CCC(CNC(=O)c4ccc(-c5ccc(-c6noc(C)n6)cc5C)cc4)CC3)nc(N)c2cc1OC`, the results for the growth inhibition in test [1] and in test [4] were 99% (active) and 100% (active), respectively. The inhibition in test [2] was 99% (active); in test [3], -4%. In addition, the outcome in test [5], in test [6], in test [7] and in test [8] was inactive.
For `COc1cccc(C(=O)Nc2ccc(S(=O)(=O)c3cc4c(cc3OC)CCN(C)CC4)cc2)c1`, the growth inhibition in test [1] is 3%; in test [4], 86% (active). The inhibition in test [2] was -11%; in test [3], -1%. Moreover, the outcome in test [5], in test [6], in test [7] and in test [8] was inactive.
Turning to `O=C(Nc1ccc(Cl)c(Cl)c1)N1CCc2ccc(OCCCN3CCCCC3)cc2CC1`, the growth inhibition in test [1] was -2%; in test [4], 92% (active). Moreover, the values for the inhibition in test [2] and in test [3] were 27% and -2%, respectively. The result in test [5], in test [6], in test [7] and in test [8] was inactive.
As for `CCN(CC)CCCC(C)Nc1cc(C=Cc2ccc([N+](=O)[O-])cc2)nc2ccc(OC)cc12` (stereo not given), the growth inhibition in test [1] and in test [4] was 100% (active) each time. For the same molecule, the inhibition in test [2] was 37%; in test [3], 4%. The result in test [5], in test [6], in test [7] and in test [8] was inactive.
On to `N#Cc1ccc(CN2CCCN(Cc3cccc(NC(=O)c4ccc(-c5ccccc5)cc4)c3)CC2)cc1`, for which the growth inhibition in test [1] was 12%; in test [4], 88% (active). The inhibition is 33% in test [2] and 0% in test [3]. Moreover, the result in test [5], in test [6], in test [7] and in test [8] was inactive.
On to `CCCCn1c(SC(C)C)nc2c(c1=O)C1(CCCCC1)Cc1ccccc1-2`, for which the growth inhibition in test [1] is 60% (active); in test [4], 99% (active). Besides, the inhibition in test [2] was 1%; in test [3], -2%. Also, the result in test [5], in test [6], in test [7] and in test [8] was inactive.
